This is a sample that favours compounds with a hit; in the whole collection about 12% have one here.
WT yeast gro inh: growth inhibition of WT yeast, mitochondrial fusion screen; AID 1362; mitochondrial fusion phenotypic screen, WT strain; inhibition, % at 10 µM; hit rate 2.1% among 190,000; in the data active means inhibition above about 58%; tested in S. cerevisiae
KCC2 mod: modulators of human KCC2 chloride dependent transport; Q9H2X9; KCC2 cells, thallium flux FluoZin-2 fluorescence; B-score of Tl+ flux slope (higher = more flux/activation; lower = inhibition) at 10 µM; hit rate 2.2% among 190,000;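 active means thallium flux slope and its plate-corrected score both differing from the plate sample mean at a set confidence after two filtering rounds, in either direction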;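 further: slope of fluorescence scaled to starting intensity during 10 to 20 s after thallium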
ROMK mod: modulates human ROMK potassium channel activity | hit rate 2% among 130,000 | P48048 | Tet-inducible ROMK, thallium flux fluorescence; actives lie on both sides | B-score at 10 µM;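 active means signal ratio slope over the read window, or its plate-corrected B-score, at least 3 SD from the plate mean, either direction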;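 further: B-score of the F/F0 ratio slope over 7 to 12 s after thallium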
Target sequence (P48048 whole entry, looked up): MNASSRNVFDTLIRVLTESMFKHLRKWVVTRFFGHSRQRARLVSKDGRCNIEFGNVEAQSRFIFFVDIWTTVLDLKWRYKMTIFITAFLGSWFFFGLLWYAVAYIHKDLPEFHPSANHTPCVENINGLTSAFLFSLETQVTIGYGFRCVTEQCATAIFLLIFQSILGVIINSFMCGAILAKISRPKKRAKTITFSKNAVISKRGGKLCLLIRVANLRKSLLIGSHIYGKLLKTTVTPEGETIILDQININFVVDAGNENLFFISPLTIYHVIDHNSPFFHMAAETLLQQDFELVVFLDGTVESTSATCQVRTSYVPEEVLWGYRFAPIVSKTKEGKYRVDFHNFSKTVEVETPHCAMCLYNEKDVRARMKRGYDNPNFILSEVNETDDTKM
Lmaj promast: Leishmania major promastigote growth inhibition; Leishmania major promastigotes, resazurin fluorescence viability; inhibition, % at 10 µM; hit rate 9% among 200,000; AID 1063; in the data active means inhibition above about 50%;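 further: promastigotes grown with compound for 44 hours at 28 °C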
m-calpain inh: blocks pig calpain II enzyme activity; inhibition, % at 16 µM; hit rate 0.37% among 220,000; purified calpain II, fluorogenic peptide substrate, 30 min;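 active means inhibition above about 50%, limit read from the data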
Numbers without * were called inactive; ! = not confirmed by another sample.

How did COC(=O)N/N=C(\C)c1ccc2ccccc2c1OC(F)F do in these assays?
WT yeast gro inh: -5; KCC2 mod: -0.84; ROMK mod: -0.3; Lmaj promast: 56*; m-calpain inh: -1

What do the screens show for `CCn1c(SCC(=O)c2ccc(NC(C)=O)c(OC)c2)nnc1-c1ccc(NS(C)(=O)=O)cc1`?
WT yeast gro inh: -8; KCC2 mod: 0.021; ROMK mod: -0.087; Lmaj promast: 64*; m-calpain inh: 1

How did CC(C)c1nnc(SCC(=O)N2CCc3ccccc32)n1N do in these assays?
WT yeast gro inh: 0; KCC2 mod: 0.31; ROMK mod: -0.42; Lmaj promast: 0; m-calpain inh: -6

Results for C=CCn1c(SCC(=O)Nc2sccc2C(N)=O)nc2ccc(Cl)cc2c1=O ?
WT yeast gro inh: 25; KCC2 mod: 11*; Lmaj promast: 18; m-calpain inh: -118

How did N#CC1=C2SCC(O)(c3ccccc3)N2C(=O)CC1c1ccccc1F (stereo not given) do in these assays?
WT yeast gro inh: 15; KCC2 mod: -0.53; ROMK mod: -0.24; Lmaj promast: 99*; m-calpain inh: 35

How did CCOC(=O)c1c(C)[nH]c(C(=O)OCC(=O)Nc2cc(Cl)ccc2OC)c1C do in these assays?
WT yeast gro inh: 85*; KCC2 mod: 0.74; Lmaj promast: 3; m-calpain inh: -10

How did CC(C)Cn1c(N)c(C(=O)COC(=O)c2ccc(O)cc2)c(=O)n(C)c1=O do in these assays?
WT yeast gro inh: -6; KCC2 mod: 0.18; ROMK mod: 1.1; Lmaj promast: -2; m-calpain inh: -6

What do the screens show for `O=[N+]([O-])c1ccc(C2=NCCO2)cc1`?
KCC2 mod: -0.014; m-calpain inh: -3

Results for OC(COc1ccc(-c2ccccc2)cc1)CN1CCOCC1 (stereo not given) ?
WT yeast gro inh: 0; KCC2 mod: 0.069; ROMK mod: -0.92; Lmaj promast: 93*; m-calpain inh: 16

Results for COc1ccc(-c2c[n+]3c4n2CCCCC4=C(c2ccccc2)C3)cc1 ?
WT yeast gro inh: -10; KCC2 mod: -0.87; Lmaj promast: 100*; m-calpain inh: inactive

What do the screens show for `COc1cc(C(=O)NCC(c2cccnc2)N2CCN(C)CC2)cc(OC)c1OC` (stereo not given)?
WT yeast gro inh: 0; ROMK mod: 1.1; Lmaj promast: 3; m-calpain inh: -2

How did NCCOc1ccccc1Cc1ccccc1 do in these assays?
WT yeast gro inh: 0; KCC2 mod: 1.2; ROMK mod: -0.75; Lmaj promast: 99*; m-calpain inh: 26

How did CC(C)n1cc(CN2CCCC(CO)(Cc3cccc(Cl)c3)C2)cn1 (stereo not given) do in these assays?
WT yeast gro inh: 5; ROMK mod: -1.6; Lmaj promast: 87*; m-calpain inh: 16

How did CCOc1cc(/C=N/OC(C)=O)ccc1OCc1ccccc1 do in these assays?
WT yeast gro inh: -2; KCC2 mod: -1.2; Lmaj promast: 7; m-calpain inh: -8

How did Cc1nn(-c2ccccc2)c(Cl)c1/C=N/NC(=O)C1COc2ccccc2O1 (stereo not given) do in these assays?
WT yeast gro inh: 12; KCC2 mod: -0.67; Lmaj promast: -1; m-calpain inh: -15

Results for CC(C)CCOC(=O)C(C)Sc1n[nH]c(=O)[nH]c1=O (stereo not given) ?
KCC2 mod: -0.0049; m-calpain inh: 8

Results for O=C(NC(=S)Nc1ccccc1N1CCCC1)c1ccc([N+](=O)[O-])cc1 ?
WT yeast gro inh: 18; KCC2 mod: 42*; ROMK mod: 0.13; Lmaj promast: 16; m-calpain inh: -12

What do the screens show for `COc1ccccc1OCC(O)Cn1c(=N)n(CCN2CCCCC2)c2ccccc21` (stereo not given)?
WT yeast gro inh: 9; KCC2 mod: -0.21; Lmaj promast: 65*; m-calpain inh: 17

What do the screens show for `CCc1oc2ccccc2c1C(=O)CCN1CCCCC1`?
WT yeast gro inh: 12; KCC2 mod: 0.18; Lmaj promast: 74*; m-calpain inh: -12

How did COc1ccccc1-c1nc(COc2ccc(Cl)cc2Cl)no1 do in these assays?
KCC2 mod: -0.0065; m-calpain inh: 0

Results for Cc1cccc(OCC(=O)N2CCCc3ccccc32)c1 ?
WT yeast gro inh: -28; KCC2 mod: -0.87; ROMK mod: -1.2; Lmaj promast: -7; m-calpain inh: -17

How did Fc1cccc(NC(=S)NCCN2CCOCC2)c1 do in these assays?
WT yeast gro inh: 9; KCC2 mod: 0.54; ROMK mod: 0.01; Lmaj promast: 67*; m-calpain inh: 21

How did O=C(c1ccccc1NS(=O)(=O)c1cccc2cccnc12)N1CCOCC1 do in these assays?
WT yeast gro inh: 0; KCC2 mod: 1.5; ROMK mod: -0.086; Lmaj promast: -6; m-calpain inh: -4

Results for COc1ccc(CN2CC(=O)N(c3ccc(C)cc3)C2=S)cc1OC ?
WT yeast gro inh: -13; KCC2 mod: 0.59; ROMK mod: 0.27; Lmaj promast: 2; m-calpain inh: 31

Results for Cc1ccc(CNC(=O)CCCCCNc2nc(=S)[nH]c3ccccc23)cc1 ?
WT yeast gro inh: -7; KCC2 mod: 0.39; ROMK mod: -0.53; Lmaj promast: 0; m-calpain inh: 61*

How did CN(C1CCCCC1)S(=O)(=O)c1ccc2[nH]c(=O)oc2c1 do in these assays?
KCC2 mod: 0.0069; ROMK mod: -0.15; m-calpain inh: -17

What do the screens show for `COc1ccc(C=C(c2nc3ccccc3s2)c2nc3ccccc3s2)cc1O`?
WT yeast gro inh: 48; KCC2 mod: -0.34; ROMK mod: -1.4; Lmaj promast: 99*; m-calpain inh: -52

What do the screens show for `COc1ccc(CNCc2cn(-c3cccc(F)c3)nc2-c2ccc(C)o2)cc1`?
WT yeast gro inh: 71*; ROMK mod: -0.56; Lmaj promast: 96*; m-calpain inh: -1

Results for C=C(C)C1CC=C(C)/C(=N\NC(=O)CCC(=O)Nc2ccc(C)c(C)c2)C1 (stereo not given) ?
KCC2 mod: -0.19; ROMK mod: 1.6; m-calpain inh: 24

How did COc1cccc(C(=O)Nc2nc(-c3ccccc3)c(-c3ccccc3)o2)c1 do in these assays?
WT yeast gro inh: 74*; KCC2 mod: 29*; Lmaj promast: 6; m-calpain inh: -10

What do the screens show for `CCCCN(CC)CCNC(=O)CNC(=O)Cn1ccc2ccccc2c1=O`?
WT yeast gro inh: -1; KCC2 mod: 0.97; ROMK mod: 0.0058; Lmaj promast: -8; m-calpain inh: 52*

What do the screens show for `Cc1ccc(OCCCCN(C)Cc2ccccc2)c(Br)c1`?
WT yeast gro inh: 58; KCC2 mod: 0.38; ROMK mod: -0.56; Lmaj promast: 90*; m-calpain inh: -5

What do the screens show for `COC(=O)N/N=C(\C)c1cccc(C(F)(F)F)c1`?
WT yeast gro inh: -6; ROMK mod: 0.74; Lmaj promast: -4; m-calpain inh: -5

How did Cc1sc2c3ccsc3ccc2[n+]1C do in these assays?
WT yeast gro inh: 25; KCC2 mod: 0.11; ROMK mod: -0.11; Lmaj promast: 1; m-calpain inh: -51

Source: PubChem BioAssay (several laboratories)
